Bioassay records deposited in PubChem by Broad Institute.
This is a sample that favours compounds with a hit; in the whole collection about 4% have one here.
esBAF inh = Bmi1 luciferase reporter increase in mESCs, primary screen, esBAF inhibitor project, mouse ES cells, Bmi1 luciferase knock-in, single point; 24 h; 100% = twice the neutral-well signal; reporter increase, % at 12.5 µM; AID 602393, 2012; 350,000 tested, 2% active; in the data active = activation above about 40%;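 note: 0% = median of the plate's neutral control wells and 100% = double that signal; a rise in the Bmi1 reporter signal indicates esBAF inhibition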
TRPM1 prom inh = inhibitors of MITF-dependent TRPM1 promoter reporter, primary screen, cell-based, SK-MEL-5, single point, luciferase | inhibition, % at 12.5 µM | SK-MEL-5 TRPM1 promoter luciferase, 24 h | 330,000 tested, 0.83% active;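 active = mean inhibition across replicates of 60% or more, whatever share of single replicates reaches that level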
Wnt act = Wnt/beta-catenin pathway activators, primary screen, cell-based, plate reader, single point. Wnt/beta-catenin reporter cell assay, activator. activation, % at 9.35 µM. 300,000 tested, 1.2% active; in the data active = activation above about 30%, passing the limit was not always enough;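 note: 0% = neutral control wells and 100% = positive control wells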
MITF act = activators of MITF-driven TRPM1 promoter reporter, primary screen, cell-based, SK-MEL-5, luciferase, single point; SK-MEL-5 TRPM1-promoter luciferase, 24 h; % of positive control, neutral wells = 0; 300,000 tested, 0.75% active; activation, % at 12.5 µM;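 active = mean activation of at least 80% with every replicate also reaching 80%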;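 note: 0% = neutral control wells and 100% = parthenolide positive control wells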
C2C12 statin = suppressors of statin myotoxicity in C2C12 myotubes, primary screen, cell-based, single point, plate reader | C2C12 myotubes + simvastatin, ATP luminescence, 48 h; scaled: DMSO 0, geranylgeraniol control 100 | rescue of ATP level, % at 7.49 µM | AID 602340, 2012 | 330,000 tested, 0.78% active;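 active = mean ATP rescue above about 67%, or every replicate alone reaching that limit, limit read from the data, passing the limit was not always enough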;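 note: myotubes were challenged with 10 µM simvastatin during compound exposure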
EBV LMP1 NFkB = EBV LMP1-driven NF-kappaB luciferase reporter inhibitors, primary screen, cell-based, luminescence, single point | AID 504558, 2011 | 350,000 tested, 0.69% active | inhibition, % at 12.5 µM | LMP1-induced NF-kappaB luciferase reporter cells; in the data active = inhibition above about 41%;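 note: 0% = neutral control wells and 100% = reference inhibitor control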
* marks the source's active call; other numbers are inactive results; ! = repeats disagree.

How did CCOC(=O)c1cc2c(nc1N)CCCC2 do in these assays?
TRPM1 prom inh: -9; Wnt act: 7; MITF act: 7; EBV LMP1 NFkB: -3

Results for Cc1ccc(C(c2nc3ccccc3[nH]2)n2c(-c3ccccc3)nc3ccccc32)cc1 (stereo not drawn) ?
esBAF inh: 70*; Wnt act: -1; C2C12 statin: 2

What do the screens show for `Cc1cc2ncn(-c3nnnn3-c3ccccc3)c2cc1C`?
esBAF inh: 7; TRPM1 prom inh: -6; Wnt act: -2; MITF act: 11; C2C12 statin: 11; EBV LMP1 NFkB: -5

How did O=C(Nc1ccc(S(=O)(=O)C(F)F)cc1)c1ccc2c(=O)n3c(nc2c1)CCC3 do in these assays?
TRPM1 prom inh: 19; Wnt act: -1; MITF act: -16; EBV LMP1 NFkB: 15

Results for COc1ccccc1C(=O)COC(=O)c1cccs1 ?
esBAF inh: 81*; TRPM1 prom inh: -76; Wnt act: -2; MITF act: 80; C2C12 statin: -6; EBV LMP1 NFkB: -20

What do the screens show for `COc1ccc(NC(=O)COC(=O)C23CC4CC(CC(O)(C4)C2)C3)cc1Cl`?
esBAF inh: 10; TRPM1 prom inh: -79; Wnt act: 39*; MITF act: 86*; C2C12 statin: -7; EBV LMP1 NFkB: -19

How did O=C(NCC(=O)N1CCN(c2ccccc2O)CC1)c1ccco1 do in these assays?
esBAF inh: -2; TRPM1 prom inh: -15; Wnt act: -3; MITF act: 14; C2C12 statin: 0; EBV LMP1 NFkB: 3

What do the screens show for `O=C(NCC[C@H]1CC[C@@H](NC(=O)Nc2cc(F)ccc2F)[C@H](CO)O1)Nc1ccc(Cl)cc1`?
esBAF inh: 25; C2C12 statin: 0

What do the screens show for `CC1(C)CC(=O)C=C(c2ccc(-c3ccc(OC(F)(F)F)cc3)cc2)C1=O`?
esBAF inh: 56*; Wnt act: 7; C2C12 statin: -6; EBV LMP1 NFkB: -56

Results for COCCNC(=O)C[C@H]1C[C@H]2c3cc(NC(=O)Nc4ccccc4)ccc3O[C@H]2[C@H](CO)O1 ?
esBAF inh: -1; C2C12 statin: 4

Results for COc1ccc(-c2cc(-c3cc(C)ccc3O)[nH]n2)cc1 ?
TRPM1 prom inh: -29; Wnt act: -8; MITF act: 30; EBV LMP1 NFkB: -64

What do the screens show for `Cc1ccc(CSc2ccc(-c3cccs3)nn2)cc1`?
TRPM1 prom inh: -106; MITF act: 109*; EBV LMP1 NFkB: -23

What do the screens show for `CC(=O)c1ccc(OCc2cc(C(=O)NCCc3ccc(Cl)cc3)no2)cc1`?
esBAF inh: 6; TRPM1 prom inh: -19; Wnt act: 3; MITF act: 21; C2C12 statin: 16; EBV LMP1 NFkB: -6

What do the screens show for `COc1ccccc1N1CCN(C(=O)c2cc(-c3ccc(F)cc3)[nH]c2C)CC1`?
esBAF inh: 4; TRPM1 prom inh: -4; Wnt act: -2; MITF act: 6; C2C12 statin: 119*; EBV LMP1 NFkB: -3

Results for O=C(Nc1ccc(Cl)c(Cl)c1)c1ccc(Cl)c(Cl)c1 ?
esBAF inh: inconclusive; TRPM1 prom inh: -51; Wnt act: 20; MITF act: 53; C2C12 statin: 0; EBV LMP1 NFkB: -23

How did CCOc1cc(C2C(C(=O)N3CCCCC3)=C(C)NC3=C2C(=O)CC(C)(C)C3)ccc1O (stereo not drawn) do in these assays?
esBAF inh: 0; TRPM1 prom inh: 6; Wnt act: 54*; MITF act: -5; C2C12 statin: -5; EBV LMP1 NFkB: 1

How did C[C@@H]1CN([C@H](C)CO)C(=O)c2cccc(NS(=O)(=O)c3ccccc3)c2O[C@H]1CN(C)C(=O)Nc1cccc2ccccc12 do in these assays?
esBAF inh: 3; C2C12 statin: 37

What do the screens show for `OC(c1ccccc1)c1nc(-c2ccccc2)cs1` (stereo not drawn)?
esBAF inh: 52*; Wnt act: 1; C2C12 statin: 4

What do the screens show for `Cc1cc(C)c2[nH]c(O)c(N=Nc3ccc(C(=O)O)cc3)c2c1`?
esBAF inh: 47*; TRPM1 prom inh: 2; Wnt act: 1; MITF act: -2; C2C12 statin: -24; EBV LMP1 NFkB: -7

What do the screens show for `CCOC(=O)CSc1nc2cc(C)cc(C)c2cc1C#N`?
esBAF inh: 24; TRPM1 prom inh: -39; MITF act: 43; C2C12 statin: 1; EBV LMP1 NFkB: -22

How did CN1CCCCN2[C@@H](CO)[C@@H](c3ccc(-c4ccccc4)cc3)[C@@H]2C1 do in these assays?
esBAF inh: -3; C2C12 statin: 11

How did O=C1C=CC(=O)N1c1ccc2c(c1)Cc1cc(F)ccc1-2 do in these assays?
esBAF inh: -9; TRPM1 prom inh: 4; Wnt act: -1; MITF act: -3; C2C12 statin: 2; EBV LMP1 NFkB: 5

Results for Cc1ccc(NC(=O)c2ccccc2NC(=O)Cc2ccccc2)cc1 ?
TRPM1 prom inh: -8; Wnt act: 35*; MITF act: 12; EBV LMP1 NFkB: -19

What do the screens show for `CS(=O)(=O)N(CCc1ccccc1)CC(=O)N1CCc2ccccc2C1`?
esBAF inh: 3; TRPM1 prom inh: -2; Wnt act: -4; MITF act: -1; C2C12 statin: 111*; EBV LMP1 NFkB: 0

What do the screens show for `CC(=O)c1cccc(NC(=O)C2CCN(C(=O)c3ccc([N+](=O)[O-])cc3)CC2)c1`?
esBAF inh: 3; TRPM1 prom inh: 7; Wnt act: -4; MITF act: -5; C2C12 statin: 11; EBV LMP1 NFkB: 2

What do the screens show for `CS(=O)(=O)c1ccc2nc(NC(=O)c3ccco3)sc2c1`?
esBAF inh: -6; TRPM1 prom inh: -21; Wnt act: 17; MITF act: 22; C2C12 statin: -25; EBV LMP1 NFkB: 12

How did N#C/C(=C1\CCCN1)c1ccc2ccccc2n1 do in these assays?
esBAF inh: 8; TRPM1 prom inh: 6; MITF act: -5; C2C12 statin: 77*; EBV LMP1 NFkB: -1

What do the screens show for `CCOc1ccc(Br)cc1/C(C)=N\NC1=NCCN1`?
TRPM1 prom inh: 33; MITF act: -33; EBV LMP1 NFkB: 80*
